Compounds without any hit were thinned out: in the full panel of roughly 83,000, 20% have a hit.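 Values shown are percent growth following 48 h exposure of cells in 96-well plates to a single concentration of compound; below 10 was considered active.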 Values without a mark were called inactive. Active and inactive are the calls of the source.

The values that follow come from PubChem BioAssay (NCI).

What all share (test): NCI-60 one-dose screen, 48 h (100 = growth as untreated, 0 = no growth, -100 = all killed)
For one test, the system named is NCI-H23 lung. The following applies: 10 µM unless noted.
The test system of another test is NCI-H226 lung. The following applies: 10 µM unless noted.
A further test deals with NCI-H322M lung. The following applies: 10 µM unless noted.
The subject of another test is HOP-62 NSCLC. To be noted: 10 µM unless noted.
The next test concerns NCI-H460 lung. The following applies: 10 µM unless noted.
The test system of a further test is HOP-92 NSCLC. To be noted: 10 µM unless noted.
In another test the test system is NCI-H522 lung. To be noted: 10 µM unless noted.
The next test deals with A549/ATCC NSCLC. To be noted: 10 µM unless noted.
In the next test the test system is 786-0 renal. To be noted: 10 µM unless noted.
A further test deals with COLO 205 colon. The following applies: 10 µM unless noted.
The next test relates to DU-145 prostate. To be noted: 10 µM unless noted.
For a further test, the system named is K-562 leukemia. The following applies: 10 µM unless noted.
A further test has as its system MALME-3M melanoma. The following applies: 10 µM unless noted.
The next test deals with MDA-MB-231 breast. To be noted: 10 µM unless noted.
In another test the test system is RXF 393 renal. The following applies: 10 µM unless noted.
For another test, the system named is SF-268 CNS. To be noted: 10 µM unless noted.
A further test has as its system SF-295 CNS. The following applies: 10 µM unless noted.
In another test the test system is SF-539 CNS. The following applies: 10 µM unless noted.
In a further test the test system is UACC-257 melanoma. The following applies: 10 µM.
The subject of the next test is M14 melanoma. To be noted: 10 µM unless noted.

As for `CCOC(=O)c1c(NC(=O)c2ccc(F)cc2F)sc2c1CCC(=O)C2`, the growth is 103% in the test with NCI-H23 lung; 107% in the test with NCI-H226 lung; 102% in the test on NCI-H322M lung; 104% in the test with HOP-62 NSCLC; 102% in the test with NCI-H460 lung; 107% in the test on HOP-92 NSCLC. Further, the growth in the test on NCI-H522 lung is 51.6%; with A549/ATCC NSCLC, 92.8%; in the test on 786-0 renal, 100%; in the test with COLO 205 colon, 109%; in the test with DU-145 prostate it was 94.9%; in the test with K-562 leukemia, 86.7%. The growth was 118% with MALME-3M melanoma; 97.2% in the test on MDA-MB-231 breast; 117% in the test on RXF 393 renal; 91.9% in the test with SF-268 CNS; 95.1% in the test on SF-295 CNS; 79.3% in the test with SF-539 CNS. In addition, the growth in the test with UACC-257 melanoma was 102%; with M14 melanoma, 111%.

In the case of `Oc1ccc(CSc2nnc(-c3cnccn3)o2)c2cccnc12`, the growth was 12.1% in the test with NCI-H23 lung; 23.6% with NCI-H226 lung; 31.6% with NCI-H322M lung; 20.9% in the test on HOP-62 NSCLC; 2.29% (active) in the test on NCI-H460 lung; -9.09% (active) in the test with HOP-92 NSCLC. Besides, the growth in the test with NCI-H522 lung is 7.24% (active); in the test on A549/ATCC NSCLC it was 20.9%; with 786-0 renal, 24.5%; with COLO 205 colon, 85.4%; in the test with DU-145 prostate, 26.1%; in the test with K-562 leukemia, 10.2%. For the same molecule, the growth was -6.87% (active) in the test with MALME-3M melanoma; 31% in the test with MDA-MB-231 breast; 20.6% in the test with RXF 393 renal; 22.9% in the test with SF-268 CNS; -7.6% (active) in the test on SF-295 CNS; 18.6% in the test with SF-539 CNS. Further, the growth in the test with UACC-257 melanoma is 6.92% (active); in the test on M14 melanoma, 28.6%.

Take `O=C(CCCCCCN1CC(=O)N2[C@@H](c3cccc(Br)c3)c3[nH]c4ccccc4c3C[C@H]2C1=O)NO`: the growth in the test with NCI-H23 lung is 43.1%; in the test with NCI-H226 lung it was 91.7%; in the test with NCI-H322M lung, 42.2%; in the test with HOP-62 NSCLC it was 30.2%; with NCI-H460 lung, 26.4%; in the test on HOP-92 NSCLC, 2% (active). The growth with NCI-H522 lung was 8.55% (active); with A549/ATCC NSCLC it was 59.4%; in the test with 786-0 renal it was 46.6%; in the test with COLO 205 colon, 7.27% (active); in the test on DU-145 prostate, 24.2%; in the test on K-562 leukemia, 15.5%. In addition, the growth with MALME-3M melanoma is 29.3%; in the test on MDA-MB-231 breast it was 11.7%; with RXF 393 renal, -16.7% (active); in the test on SF-268 CNS it was 24.9%; with SF-295 CNS it was 15.6%; in the test on SF-539 CNS it was 32.2%. For the same molecule, the growth is 44.9% in the test on UACC-257 melanoma and 27.4% in the test on M14 melanoma.

Consider `CCOC(=O)C1=C(C)N=C2Sc3ccccc3N2C1c1ccccc1` (stereo not given), for which the growth is 85.2% in the test with NCI-H23 lung; 89.2% with NCI-H226 lung; 86.8% in the test with NCI-H322M lung; 101% in the test on HOP-62 NSCLC; 91.2% in the test on NCI-H460 lung; 75.4% in the test with HOP-92 NSCLC. Moreover, the growth with NCI-H522 lung was 73.9%; in the test on A549/ATCC NSCLC it was 82.9%; with 786-0 renal it was 87.7%; in the test with COLO 205 colon, 96%; in the test with DU-145 prostate, 98.2%; in the test with K-562 leukemia, 72.8%. Besides, the growth in the test with MALME-3M melanoma is 102%; in the test on MDA-MB-231 breast, 83.2%; in the test on RXF 393 renal, 109%; with SF-268 CNS it was 101%; with SF-295 CNS, 98.3%; with SF-539 CNS it was 90.3%. In addition, the growth with UACC-257 melanoma was 92.6%; with M14 melanoma, 89.5%.

As to `CCN1C/C(=N\S(=O)(=O)c2ccccc2)N(CC)C1=S`, the growth in the test with NCI-H23 lung is 94.1%; in the test on NCI-H226 lung, 101%; in the test with NCI-H322M lung it was 101%; with HOP-62 NSCLC, 105%; in the test with NCI-H460 lung, 108%; with HOP-92 NSCLC, 139%. Besides, the growth in the test with NCI-H522 lung is 94.3%; in the test with A549/ATCC NSCLC it was 98.5%; in the test with 786-0 renal it was 96.6%; in the test with COLO 205 colon, 107%; with DU-145 prostate, 117%; in the test on K-562 leukemia, 98.8%. The growth was 100% in the test with MALME-3M melanoma; 104% in the test with MDA-MB-231 breast; 117% in the test with RXF 393 renal; 104% in the test on SF-268 CNS; 103% in the test with SF-295 CNS; 102% with SF-539 CNS. In addition, the growth is 97.6% in the test with UACC-257 melanoma and 99% with M14 melanoma.

For `COc1ccc(-c2nc3cc(Cl)c(Cl)cc3n2CC(=O)N=Nc2c(O)[nH]c3ccc(Br)cc23)cc1`, the growth in the test on NCI-H23 lung was -21.5% (active); in the test with NCI-H226 lung, -16.2% (active); in the test on NCI-H322M lung, 41%; in the test on HOP-62 NSCLC, -50.2% (active); in the test with NCI-H460 lung, -42.5% (active); in the test with HOP-92 NSCLC it was -34% (active). The growth was 14% in the test with NCI-H522 lung; -28.9% (active) in the test on A549/ATCC NSCLC; -17.3% (active) in the test with 786-0 renal; -37.9% (active) in the test on COLO 205 colon; -48.4% (active) in the test with DU-145 prostate; 21.6% in the test on K-562 leukemia. The growth in the test with MALME-3M melanoma is -38.5% (active); with MDA-MB-231 breast it was 0.262% (active); with RXF 393 renal it was -58.3% (active); with SF-268 CNS, 9.74% (active); in the test on SF-295 CNS, -50% (active); in the test on SF-539 CNS it was 14.9%. In addition, the growth with UACC-257 melanoma is 61.9%; in the test with M14 melanoma, -48.8% (active).

On to `Cc1ccc(-c2csc(N/N=C/c3nc4ccccc4n3C3CC3)n2)cc1`, for which the growth is 82.9% in the test with NCI-H23 lung; 64.2% in the test with NCI-H226 lung; 91.5% in the test on NCI-H322M lung; 74.9% with HOP-62 NSCLC; 84.4% with NCI-H460 lung; 92.8% in the test on HOP-92 NSCLC. For the same molecule, the growth in the test on NCI-H522 lung is -72.4% (active); in the test on A549/ATCC NSCLC, 41.1%; with 786-0 renal it was 108%; in the test on COLO 205 colon, 8.64% (active); in the test on DU-145 prostate, 105%; in the test with K-562 leukemia it was -55.8% (active). For the same molecule, the growth in the test on MALME-3M melanoma is -72.9% (active); in the test with MDA-MB-231 breast it was 80.4%; in the test with RXF 393 renal, 71.6%; in the test on SF-268 CNS it was 80.1%; in the test with SF-295 CNS it was 96.8%; in the test on SF-539 CNS it was 66%. Further, the values for the growth in the test with UACC-257 melanoma and with M14 melanoma were 79.7% and 89%, respectively.

As to `COc1cc(CNC(=O)Cc2ccccc2[N+](=O)[O-])ccc1OCC(=O)NO`, the growth in the test with NCI-H23 lung was 102%; in the test on NCI-H226 lung it was 100%; with NCI-H322M lung, 107%; in the test on HOP-62 NSCLC, 102%; with NCI-H460 lung, 114%; with HOP-92 NSCLC it was 101%. For the same molecule, the growth in the test on NCI-H522 lung was 102%; in the test on A549/ATCC NSCLC, 106%; with 786-0 renal, 106%; with COLO 205 colon, 104%; with DU-145 prostate it was 108%; in the test on K-562 leukemia it was 105%. Moreover, the growth is 100% with MALME-3M melanoma; 102% with MDA-MB-231 breast; 116% in the test on RXF 393 renal; 102% in the test with SF-268 CNS; 105% with SF-295 CNS; 95.9% with SF-539 CNS. Further, the growth in the test on UACC-257 melanoma is 105%; with M14 melanoma, 101%.
